Screens: PubChem, Buhrlage Lab, Dana-Farber Cancer Institute and Novartis Institutes for BioMedical Research (Cambridge, Mass)
This is a sample that favours compounds with a hit; in the whole collection about 9.6% have one here.
USP30 block: blocks human USP30 ubiquitin-rhodamine cleavage. Q70CQ3. purified USP30, Ub-rhodamine cleavage fluorescence. inhibition, % at 25 µM. 5.3% of 47,000 active. AID 1645860
Target sequence (Q70CQ3 whole entry, looked up): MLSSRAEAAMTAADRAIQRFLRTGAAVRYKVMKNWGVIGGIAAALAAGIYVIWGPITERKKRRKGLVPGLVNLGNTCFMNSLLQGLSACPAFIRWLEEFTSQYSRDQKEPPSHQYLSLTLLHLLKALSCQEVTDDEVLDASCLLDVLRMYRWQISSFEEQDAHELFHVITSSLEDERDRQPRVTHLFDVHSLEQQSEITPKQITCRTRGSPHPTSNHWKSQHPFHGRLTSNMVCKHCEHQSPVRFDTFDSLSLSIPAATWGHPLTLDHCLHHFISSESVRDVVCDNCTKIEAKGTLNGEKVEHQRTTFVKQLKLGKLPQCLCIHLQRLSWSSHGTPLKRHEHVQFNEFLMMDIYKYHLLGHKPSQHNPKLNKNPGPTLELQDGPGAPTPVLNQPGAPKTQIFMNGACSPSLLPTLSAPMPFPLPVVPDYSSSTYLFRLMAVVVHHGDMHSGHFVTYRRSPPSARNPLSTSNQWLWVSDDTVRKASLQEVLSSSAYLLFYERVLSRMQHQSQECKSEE
USP17 block: blocks human USP17 ubiquitin-rhodamine cleavage | purified USP17, Ub-rhodamine cleavage fluorescence, 3 h | 6.5% of 47,000 active | inhibition, % at 50 µM | A8MUK1
The depositor's hits bear a star; i = inactive; nt = not tested or not shown. Cut-off read from the data, not from the text of the source: active = inhibition above about 30%; inactive = the rest.

SMILES	USP30 block	USP17 block
Cc1cc(C)n(CC(=O)NCc2cccc(Cl)c2)c1-c1nc(C2CC2)no1	0	19
COc1cc(C2CCN(C(=O)c3ccccc3Cl)CC2)on1	17	9
O=C(Nc1ccc2c(c1)OCCCO2)c1cc(=O)[nH]c2ccccc12	nt	46*
COc1ccc(C2CC(=O)N(CC(=O)Nc3ccc(NC(C)=O)cc3)c3ccccc3S2)cc1OC (stereo not drawn)	nt	37*
CCOC(=O)N1CCN(Cc2c(-c3ccccc3)nc3sccn23)CC1	14	-11
Cc1ccccc1CN1C[C@@H]2OCC(=O)N(CC(N)=O)[C@@H]2C1	-16	-28
COc1ccccc1Nc1ncc(C(=O)N(C)Cc2ccccc2)c2ccccc12	-121	23
COc1cccc2[nH]c(C(=O)Nc3ccc4c(c3)OCCO4)cc12	-94	-17
COc1ccc(-c2nc(-c3nnn(Cc4cccc(F)c4)c3C)no2)cc1OC	4	7
O=C(Nc1ncn[nH]1)C1CCCN1S(=O)(=O)c1ccc(Cl)cc1 (stereo not drawn)	26	7
N#Cc1cc2c(nc1SCC(=O)Nc1ccc(F)cc1)CCCC2=O	-26	2
COc1ccc(Cl)cc1-n1nnc(C(=O)Nc2ccc(C)cc2C)c1C	13	31*
O=C(CCc1ccccc1)NC(c1ccccc1)c1ccccc1	27	16
C[C@H](NC(=O)[C@H](Cc1ccccc1)NC(=O)N1CCn2c1nc1ccccc12)C(=O)O	15	17
O=C(Nc1ccc2c(c1)OCO2)[C@H]1C[C@@H]2CN(Cc3ccccc3)C[C@H]1O2	27	12
COc1ccc(NC(=O)Cn2c(=O)n(CCCC(=O)NC3CCCC3)c(=O)c3cc(Cl)ccc32)c(OC)c1	31*	22
O=C(c1ccco1)N1CCCC2(C1)Nc1cccnc1NC2=NC1CCCC1 (stereo not drawn)	i	-156
Cc1ccc(S(=O)(=O)N[C@H](C(=O)N2CCC(C(=O)N[C@@H](Cc3ccccc3)C(=O)O)CC2)C(C)C)cc1	32*	17
CC(=O)N1CCN(C(=O)c2sc(-c3ccccc3F)nc2C)CC1	13	10
Cc1nc2c(c(=O)[nH]1)CC[C@@H]1CN(Cc3ccnc(N4CCCC4)n3)C[C@H]21	2	2
CNC(=O)N1CCCN(C2CCN(Cc3ccccc3)C2=O)CC1 (stereo not drawn)	30*	-3
CCCS(=O)(=O)N1CCc2nc(NC)n(-c3ccccc3)c(=O)c2C1	25	4
Cc1cc(C(=O)N2CC(C(=O)Nc3cc(C(F)(F)F)ccc3Cl)C2)no1	70*	41*
O=C(NC1CCCCC1)c1nc(Cn2cnc3ccccc3c2=O)no1	0	14
O=C(c1[nH]nc2c1CCc1ccccc1-2)N1CCC(Cc2ccccc2)CC1	8	4
SMILES	USP30 block	USP17 block
COC(=O)CSc1nc(SC)nc2c1sc1nc(CC(C)C)c3c(c12)CCC3	2	23
Cc1ccnc2nc(C(=O)Nc3ccc(-n4cccn4)nc3)nn12	-96	-25
CC(C)CN1CCC2(CC1)CC1(CCN(C(=O)NC(C)C)CC1)N(C)C2=O	8	0
Cc1ccc(NC(=O)c2ccc3nn(CC(=O)Nc4ccc(C)cc4C)c(=O)n3c2)cc1	-50	-18
Cc1ccccc1CN1C[C@@H]2c3nc(N(C)C)ncc3CS(=O)(=O)[C@@H]2C1	-25	-28
O=C(CCSc1ccccc1)Nc1ccc(-c2nc3ccccc3o2)cc1	-24	3
CN(Cc1nc2ccccc2n1CCCOc1ccccc1)C(=O)c1ccco1	2	1
Cc1c(C)n(-c2ccccc2)c2ncn(CC(=O)N(C)Cc3ccccc3)c(=O)c12	-2	53*
COc1cccc(C(=O)Nc2cccc(-c3nc4cnccc4o3)c2)c1	nt	55*
COc1cccc(N2CCN(c3ccc4nnc(CCC(=O)N5CCc6ccccc6C5)n4n3)CC2)c1	48*	72*
CCC(=O)Nc1ccc(-n2cnc(C(=O)NC3CC3)c2)nc1	-2	-4
CN(c1ccccc1)S(=O)(=O)c1cccc(NS(=O)(=O)c2ccc(Cl)c(C(=O)O)c2)c1	-14	0
COC(=O)c1cc(Br)c(NC(=O)c2ccco2)cc1OC	20	39*
Cc1cccc(OCC(=O)Nc2onc3c2CCCC3)c1	12	2
O=C(CC1C(=O)NCCN1C(=O)c1ccc(F)cc1F)Nc1ccc(F)cc1 (stereo not drawn)	-12	-12
N#Cc1cccc(C(=O)N2CCN(Cc3noc(-c4ccccc4)n3)CC2)c1	-5	-14
CC(C)Sc1nc(NCC2CCCO2)c2c3c(sc2n1)COC(C)(C)C3 (stereo not drawn)	-18	-9
Cc1ccc(NC(=O)c2cn(CC(O)c3ccc4c(c3)OCO4)nn2)cc1 (stereo not drawn)	47*	46*
O=C1N[C@@H]2CN(Cc3ccc(C(F)(F)F)cc3)CC[C@H]2CO1	14	5
COc1cccc(N2CCN(c3ccc4nnc(CCC(=O)NC5CCCC5)n4n3)CC2)c1	20	22
Cc1ccc(-c2nnc(C(C)N3CCN(c4ccccc4)CC3)o2)cc1 (stereo not drawn)	8	-5
Cc1ccc(C)c(NS(=O)(=O)c2cc(-c3cnc(C4CC4)o3)ccc2C)c1	-2	52*
CC(C)Cn1c(C2CCCCC2)nc2c(c(=O)c3ccccc3n2C)c1=O	5	12
O=C(CC1CCN(C(=O)Nc2ccccc2)CC1)N1CCOCC1	9	6
O=C(CSc1nnc(C2CC2)n1-c1ccccc1)c1ccc(F)c(F)c1	32*	3
SMILES	USP30 block	USP17 block
CC(OC(=O)c1ccccc1NS(=O)(=O)c1ccc2c(c1)OCCO2)C(=O)c1cccc(Cl)c1 (stereo not drawn)	18	-1
COc1ccc(N2CCN(C(=O)CCCCCn3c(=O)[nH]c4ccccc4c3=O)CC2)cc1	23	8
O=C(C1CCCCC1)N1CCCC(c2nn(CCOc3ccccc3)c3nccnc23)C1 (stereo not drawn)	33*	31*
COc1ccc(-n2nc(C)c3c2NC(=O)CC3C(=O)c2ccc3c(c2)OCO3)cc1 (stereo not drawn)	39*	16
Cc1ccc(Cn2nccc2NC(=O)c2cccnc2SCc2c(C)noc2C)o1	12	2
CC(C)(C)C(=O)Cn1c(=O)n(-c2ccc(CC(=O)NC3CCCC3)cc2)c(=O)c2ccccc21	-55	-17
COc1ccc(/C=C/C(=O)Nc2ccc(OC)nc2)cc1	-45	23
O=C(CN1CCCC(c2nc3ccccc3[nH]2)C1)N1CCc2ccccc21 (stereo not drawn)	-106	-8
Cc1ccc(-c2noc(CNc3ccc(Oc4ccccc4)cc3)n2)cc1	8	30
CC(C)C(=O)Nc1nc2ccc(CCC(=O)Nc3ccc(F)cc3F)cc2s1	33*	12
Cc1cc(NC(=O)Cn2c(=O)n(Cc3ccco3)c(=O)c3ccc(C(=O)NCCc4ccccc4)cc32)n[nH]1	74*	82*
O=c1cc(-c2ccc(O)c(O)c2)oc2cc(O[C@@H]3O[C@H](CO)[C@@H](O)[C@H](O)[C@H]3O)cc(O)c12	91*	84*
Cc1ccc(Nc2nc(-c3ccncc3)nc3ccccc23)cc1	-10	-1
